Measurements reported in PubChem BioAssay AID2289 (National Center for Advancing Translational Sciences (NCATS), 2010).
Out of some 340,000 compounds screened, about 3,300 (0.97%) were called active. Not shown: some 9% with an inconclusive outcome. Calls come from the whole dose curve; as a rule, active = well fitted inhibition curve with a large enough effect; inconclusive = small, poorly fitted or top-dose-only effect, or effect the other way; inactive = flat fitted curve, though single readings scatter. Some of the results follow.

Experiment: qHTS Assay for Modulators of miRNAs and/or Inhibitors of miR-21; note: nearly all actives have a fitted effect of over 55% in size
Settings: HeLa miR-21-FLuc reporter, luciferase luminescence, 48 h; actives lower the signal
Description: MLSCN Grant: 1 R21 NS059478-01 Assay Provider: Qihong Huang, The Wistar Institute NCGC Assay Overview: MicroRNAs (miRNAs) are endogenously encoded small (~20-25 nucleotides), nonprotein-coding RNAs that are involved in post-transcriptional repression of target messenger RNAs (mRNAs) (Le and Hannon, 2004). Estimated to be involved in the regulation of 30% of all protein-coding mRNAs (Filipowicz et al., 2008), miRNAs play a significant role in many biological processes including cellular differentiation and tissue development (Ghildiyal and Zamore, 2009).
NCGC Assay Protocol Summary: Reagents: HeLa cells stably expressing firefly luciferase (FLuc) under the control of a CMV promoter (upstream) and a miR-21 binding sequence directly downstream of the gene. These cells endogenously express miR-21. Control compounds used were compound C3 (provided by collaborator), N6-phenyladenosine (MP Biomedicals, 0215379625), and DMSO. Assay Summary: 6uL of HeLa miR-21-FLuc cells in assay buffer (DMEM, Invitrogen #21063-029; 10% FBS, HyClone #SH30071.03) were dispensed at 2000cells/well (3.3 x 10^5 cells/mL) into Greiner solid-white TC-treated 1536-well plates using a Multidrop Combi (Thermo Fisher Scientific). Plates were incubated for one hour at 37 degree Celsius, 95% humidity, 5% CO2. These assay plates were then treated with 23nL of compound or DMSO using a Kalypsys pin tool, which allows for delivery of a 24-point titration of each compound to the assay plate, with a final compound concentration ranging from approximately 40uM to 5pM. Assay plates were then incubated for 48 hours. After incubation, plates were allowed to come to RT for one hour prior to delivery of 3uL of 3X luciferase detection reagent. After a 15 minute incubation to allow for cell lysis, luciferase activity was measured using a ViewLux CCD imager (PerkinElmer), with an average exposure time of 2-12 seconds. Keywords: NIH Roadmap, MLPCN, MLSMR, qHTS, miR-21, microRNA, firefly luciferase, FLuc.
Potency is the fitted concentration of half-maximal effect.

Potency, active:
Cc1ccc(/C=C(\C#N)C(=O)Nc2ccc(Br)cc2)o1 0.656 µM
CCn1cnc2sc(C(=O)Nc3ccc4c(c3)OCO4)c(C)c2c1=O 3.16 µM
CCn1c(C)nc2cc(C(=O)NNC(=S)Nc3ccccc3OC)ccc21 14.7 µM
C/C(=N\Nc1ccc(Cl)c(C(=O)O)c1)c1cccc([N+](=O)[O-])c1 13.1 µM
CC(C)(C)Nc1nc(-c2ccc3c(c2)CCN3C(=O)C2CC2)cs1 1.47 µM
N#C/C(=C\c1cccs1)C(=O)Nc1nccs1 7.36 µM
O=c1[nH]c2ccccc2nc1/C=C/c1ccccc1 2.33 µM
COc1ccc(-c2c(C)nc3c(-c4ccccn4)cnn3c2N)cc1 0.261 µM
COc1cc2c(cc1NC(=O)c1ccc3c(c1)OCO3)oc1ccccc12 7.36 µM
O=[N+]([O-])c1ncccc1OCc1ccc(Cl)c(Cl)c1 7.36 µM
CC1(C(=O)Nc2nc3ccccc3s2)CC1(Br)Br (stereo unspecified) 8.26 µM
Fc1ccccc1Nc1nc2ccccc2n2nnnc12 16.5 µM
Cc1ccc2nc3sc(C(=O)NCc4ccco4)c(N)c3cc2c1 0.521 µM
CC(=O)c1ccc(NS(=O)(=O)c2cccc(C)c2)cc1 11.7 µM
COc1ccc(-c2nc3c(Br)c(N)c(Br)cc3o2)cc1 2.07 µM
CC(C)(C)SCCNC(=O)/C=C/c1ccccc1 11.7 µM
COc1ccc(C(=O)NC2=Nc3ccccc3N=C(C)C2c2ccccc2)cc1 (stereo unspecified) 13.1 µM
O=C(Cn1cnc2ccccc2c1=O)c1ccc(Cl)cc1 7.36 µM
CCc1ccc(C(=O)N/N=C(\C)c2ccncc2)s1 20.7 µM
O=C(NC(=S)Nc1cnc2ccccc2c1)c1ccccc1 0.585 µM
CSc1ncc(-c2ccc(Cl)cc2)[nH]1 1.65 µM
Cc1cccc(-n2ncc3c(NCCCn4ccnc4)ncnc32)c1 10.4 µM
COc1ccc(CNC(=S)N/N=C(/C)c2ccccc2)cc1 11.7 µM
O=C(Nc1ncc(Cc2cccc(Cl)c2)s1)C1CCCO1 (stereo unspecified) 7.36 µM
CCN1CCN(Cc2ccc(NC(=O)Nc3ccc(SC)cc3)cc2)CC1 14.7 µM
O=C(c1ccc(F)cc1)N1CCC(n2nnc3ccccc32)CC1 5.85 µM
Cc1[nH]c2ccc(C(=O)N3CCCCC3)cc2c1C 2.07 µM
O=C(Nc1nnc(-c2ccccc2F)s1)C1CCCO1 (stereo unspecified) 1.85 µM
Cc1ccc2nc(-c3ccc(NC(=O)CN(C)S(=O)(=O)c4ccccc4)cc3)sc2c1 0.369 µM
COc1ccc(NC(=O)CCSc2ccc(F)cc2)cc1 7.36 µM
O=c1[nH]n(Cc2ccccc2)c(=O)c2ccccc12 13.1 µM
Cc1ccc2nc(NC(=S)NC(=O)c3cccs3)sc2c1 0.656 µM
O=C(NC(=S)Nc1nc2ccccc2s1)c1cccs1 0.521 µM
O=S(=O)(c1cc(F)ccc1F)N1CCC2(CC1)OCCO2 5.21 µM
COc1cc2ccccc2cc1C(=O)NC(=S)Nc1cccc(C(=O)O)c1 14.7 µM
COc1cc(OC)c(C(=O)Nc2ccc3ccccc3c2)cc1OC 2.93 µM
COc1ccc(NC(=O)c2sc3nc[nH]c(=O)c3c2C)cc1 5.85 µM
COc1ccc(C(=O)c2cc3cccc(OC)c3o2)cc1 3.29 µM
COc1cc(OC)c(C(=O)Nc2ccc(N(C)C)cc2)cc1OC 8.26 µM
O=C(Nc1ccc2ccccc2c1)c1cc(F)c(F)cc1Cl 0.656 µM
COc1ccc(NC(=O)c2ccc3nc[nH]c3c2)cc1 7.36 µM
COc1cccc2cc(C(=O)N3CCc4ccccc4C3)c(=O)oc12 16.5 µM
COc1ccc(C(=O)Nc2ccc3cn[nH]c3c2)c(OC)c1 4.65 µM
COc1cccc2cc(C(=O)Nc3ccc(C)cc3)c(=O)oc12 0.736 µM
COc1ccc(-c2cccc(C(=O)Nc3cccc(C(=O)O)c3)c2)cc1 6.56 µM
COc1cccc(NC(=O)c2cc3cccc(OC)c3o/c2=N\O)c1 0.414 µM
COc1cccc(NC(=O)c2cc3ccccc3cc2OC)c1 2.33 µM
CCOC(=O)CC(NC(=O)c1cc2cccc(OC)c2oc1=O)c1ccc(OC)cc1 (stereo unspecified) 16.5 µM
COc1ccc(C(c2c(O)ccc3ccccc23)N2CCOCC2)c(OC)c1 (stereo unspecified) 11.7 µM
Cc1ccsc1C1NC(=O)c2c(sc3c2CCCC3)N1 (stereo unspecified) 5.85 µM
CCN(CC)c1ccc(NC(=O)C2CC3CCC2C3)cc1 (stereo unspecified) 10.4 µM
O=[N+]([O-])c1ccccc1NCCOc1ccccc1 7.36 µM
O=[N+]([O-])c1cc(C(F)(F)F)ccc1NCCOc1ccccc1 7.36 µM
N#Cc1ccc(C(=O)NC2CCCCCCC2)cc1 5.85 µM
O=C(NC1CCCCC1)c1ccc2c(c1)OCCO2 2.93 µM
O=C(NC1CC1)c1ccc(-c2ccccc2)cc1 3.69 µM
Cc1cccc(C(=O)NC2CCCCCCC2)c1 2.93 µM
N#Cc1nc(COc2ccccc2)oc1N1CCCCC1 13.1 µM
N#Cc1nc(COc2ccccc2F)oc1N1CCCCCC1 16.5 µM
N#Cc1nc(-c2ccccc2Cl)oc1N1CCCCC1 16.5 µM
CN1N=C(C(=O)N2CCc3c([nH]c4ccccc34)C2c2ccccc2Cl)CCC1=O (stereo unspecified) 10.4 µM
O=C(c1cc(-c2cccc(Cl)c2)on1)N1CCCCCC1 4.65 µM
CCS(=O)(=O)c1ccc2oc(Nc3ccccc3Br)nc2c1 2.07 µM
CCN(CC)c1ccc(N=Nc2nn(C)c(C)c2[N+](=O)[O-])cc1 0.736 µM
COc1cc(C)ccc1OCCCOc1ccccc1Br 14.7 µM
Cc1nnsc1C(=O)NNc1ccc(C(C)C)cc1 13.1 µM
O=C(CCCc1ccccc1)c1ccccc1 2.07 µM
COc1ccc(CCNc2ncccc2C#N)cc1OC 6.56 µM
NC(=O)c1sc2nc(-c3cccs3)ccc2c1N 13.1 µM
Cc1nc(C#N)c(N/N=C/c2cccc(Cl)c2)o1 7.36 µM
O=C(CC1CCCCC1)Nc1nc2ccccc2s1 1.85 µM
CCOc1ccc(NC(=O)c2csc3c2CCCC3)cc1 2.07 µM
COc1ccc2nc3oc(C(=O)N4CCCCC4)cc3cc2c1 1.04 µM
CCc1ccc(C(=O)CCC2CCCCC2=O)cc1 (stereo unspecified) 16.5 µM
O=C(Nc1ccc2oc(-c3cccnc3)nc2c1)c1ccco1 11.7 µM
CN(C)/C=N/c1sc2c(c1C#N)CCCCC2 5.21 µM
COc1ccc(NC(=O)Nc2ccccc2F)cc1Cl 2.07 µM
COC(=O)c1ccc(N2CCC(C)CC2)c(N)c1 4.14 µM
COc1cccc(-c2nc(=S)c3c(o2)CCCC3)c1 1.85 µM
COc1cccc(C(=O)/C=C/Nc2ccc(NC(C)=O)cc2)c1 11.7 µM
Cc1cc(NC(=O)CSc2nc3c(cc2C#N)CCCC3)no1 1.47 µM
COc1cccc2cc(-c3ccccc3)c(=O)oc12 1.65 µM
O=C(NC12CC3CC(CC(C3)C1)C2)c1ccc(-c2cccc(Cl)c2)o1 1.47 µM
COc1ccc(-c2csc(NCc3ccco3)n2)cc1C 5.85 µM
CC(=O)Nc1ccccc1C(=O)C(=O)Nc1ccc(C)c(C)c1 5.21 µM
Clc1ccc(OCCSc2ncccn2)cc1 3.69 µM
COc1cc(/C=N/Nc2ccccc2C(F)(F)F)ccc1O 16.5 µM
O=C(/C=C/c1ccc(-c2ccc(F)cc2)o1)N1CCCC1 5.85 µM
O=S(=O)(Nc1ccc(-c2nc3cccnc3s2)cc1)c1ccccc1F 13.1 µM
c1ccc2c(c1)ccc1nnc(SCc3ccc4c(c3)OCCO4)n12 16.5 µM
CC(C)(C)c1ccc(/C=C/C(=O)Nc2nncs2)cc1 0.369 µM
CC(/C=N/NC(=O)Cc1cccs1)=C\c1ccccc1 6.56 µM
CCCC(=O)Nc1ccc2oc(-c3ccc(O)c(Br)c3)nc2c1 0.927 µM
CN(C)c1ccc(/C=C2\CCCCC2=O)cc1 2.07 µM
O=C1NC(c2ccc(Br)cc2)=N/C1=C/c1ccco1 0.927 µM
Cc1ccc(-c2cc3nc(C)cc(C)n3n2)cc1 3.69 µM
COc1ccc(Nc2nc(N)nc(SCc3nnc(C)s3)n2)cc1 14.7 µM
O=S(=O)(Cc1cc(-c2ccc(Cl)cc2)no1)c1ccccc1 4.65 µM
O=C(c1ccc(COCC(F)(F)F)cc1)N1CCN(c2ccccn2)CC1 14.7 µM
COc1ccc(NC(=S)Nc2cc(C)[nH]n2)cc1Cl 18.5 µM
Cc1cc(C)n2cc(CSc3nc4ccccc4s3)nc2n1 4.65 µM
O=C(CSc1nnc(C2CCCCC2)o1)Nc1ccccc1Cl 7.36 µM
Cc1c(C(=O)N(CCO)Cc2ccccc2)oc2c(F)cccc12 13.1 µM
COc1ccc(C(=O)Nc2ccccc2C(=O)O)cc1Cl 4.65 µM
O=C(Nc1nc2ccc(F)cc2s1)c1ccccn1 0.104 µM
N#Cc1ccccc1CSc1nc2ccsc2c(=O)n1Cc1ccccn1 16.5 µM
